Screening results deposited in PubChem BioAssay by National Center for Advancing Translational Sciences (NCATS).
In the library only some 19% were active in any assay of this set; here they are far more common.
IL1B secr inh: blocks inflammasome-driven IL-1 beta release; THP-1 LPS/ATP IL-1B secretion, AlphaLISA, 16 h; active compounds read low; activity change, % at 57.5 µM; hit rate 4.7% among 360,000; AID 743279; in the data active means activity change below about -50%; inconclusive means mostly about -30% to -49%
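Secreted IL-1B measured by AlphaLISA bead assay after 16 h compound exposure of THP-1 cells; compounds (final up to 57.5 uM) added 1 h before LPS (250 ng/mL) and ATP (1.25 mM) stimulation; lower signal means less secretion.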
HT1080-NT tox: kills 2HG-producing HT-1080-NT fibrosarcoma cells | HT-1080-NT fibrosarcoma viability, CellTiter-Glo ATP luminescence, 48 h | Potency, µM (titrated, usually from 46.1 µM), without a hit: top-dose activity, negative = less viability, actives largely listed as cytotoxic | hit rate 1.6% among 360,000 | AID 686970;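 further: NT is the 2HG producing partner of a matched IDH1 knockdown line; potency means the concentration at half of the fitted maximal effect; 0% = DMSO-treated cells and -100% = media-only wells without cells; nearly all actives have a fitted effect of over 55% in size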
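Toxicity toward the 2HG-producing NT line was scored as %Activity, normalised to DMSO and no-cell wells, from CellTiter-Glo luminescence after 48 hours' treatment.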
ELG1 DNA repair: ELG1-dependent DNA repair inhibition. HEK293T ELG1-luciferase reporter, luminescence, 16 h; DNA damage induced by 5-fluorouridine. Potency, µM (highest dose often 46.1 µM), for the others: at the highest dose activity change, negative = inhibition, actives largely listed as inhibitors. hit rate 2.3% among 330,000; further: potency means the concentration at half of the fitted maximal effect; nearly all actives have a fitted effect of over 55% in size
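HEK293T cells expressing luciferase-tagged ELG1 (2,000/well) received 5-Fluorouridine plus compound or DMSO for 16 hr at 37 °C. Luciferase was read by ONE-Glo luminescence after 30 min at room temperature.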
HT1080 IDH1KD tx: kills HT-1080 cells with IDH1 knockdown | HT-1080 IDH1 knockdown viability, ATP luminescence, 48 h | Potency, µM (doses to about 46.1 µM), for inactives: at the top dose activity, negative = toxicity, actives largely listed as cytotoxic | hit rate 2% among 360,000 | AID 686971;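 further: potency means the concentration at half of the fitted maximal effect; 0% = DMSO wells and -100% = cell-free medium wells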
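HT-1080-IDH1KD cells (IDH1 knocked down), 750/well in RPMI with 5% FBS, treated with compound 48 h at 37 degrees C. Viability by CellTiter-Glo luminescence, normalised to DMSO and no-cell wells; concentration-response curves classed.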
DT40 TDP1 CPT: growth inhibition of DT40 Tdp1-/-;hTDP1 cells with camptothecin (screen for TDP1 inhibitors). Potency, µM (doses to about 46.2 µM), without a hit: at the highest dose activity change, negative = growth inhibition, usual class: inhibitors. chicken DT40 Tdp1-/-;hTDP1 cells + 20 nM CPT, ATP luminescence, 48 h. AID 686979. hit rate 12% among 420,000; further: potency means the concentration at half of the fitted maximal effect; nearly all actives have a fitted effect of over 55% in size
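Cell growth measured by CellTiter-Glo luminescence after a minimum 48 h, 37 C compound exposure with 20 nM CPT in Tdp1-knockout DT40 cells stably expressing hTDP1, seeded 400/well; qHTS titration format.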
DT40 TDP1 no CPT: qHTS for Inhibitors of human tyrosyl-DNA phosphodiesterase 1 (TDP1): qHTS in cells in absence of CPT. DT40 Tdp1-/- hTDP1 cells, no CPT, ATP luminescence, 48 h. Potency, µM (series often up to 46.2 µM), without a hit: at the highest dose activity change, negative = growth inhibition, hits mostly inhibitors. AID 686978, 2013. hit rate 15% among 420,000; further: potency means the concentration at half of the fitted maximal effect; nearly all actives have a fitted effect of over 55% in size
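DT40 Tdp1-/-;hTDP1 cells, no CPT (DMSO vehicle only), 400 cells/well; compounds pin-transferred; ≥48 hr, 37 °C; CellTiter-Glo 30 min RT dark, luminescence read.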
The depositor's hits bear a star. Unless noted, the call rests on the fitted dose curve; in most records, active means well fitted curve in the direction sought with a large enough effect; inconclusive means small, poorly fitted or top-dose-only effect, or another doubt; inactive means no such curve, though single readings can be large; an effect the other way counts as inactive or inconclusive. Unless noted, on the % scale 0 is the no-effect control and ±100 the full control effect.

Screening O=C(CCn1c(=O)c2sccc2n(Cc2ccccc2F)c1=O)NCc1ccc2c(c1)OCO2 returned DT40 TDP1 CPT 16% and DT40 TDP1 no CPT -2%.
Cc1cccc(Cn2c(=O)n3nc(-c4ccccc4)nc3c3ccccc32)c1 was read as DT40 TDP1 CPT 18µM* and DT40 TDP1 no CPT 18µM*.
Screening O=C(NN=Cc1ccccc1C(=O)O)c1cccc(S(=O)(=O)Nc2cccc(C(F)(F)F)c2)c1 returned IL1B secr inh 0, HT1080-NT tox 2%, ELG1 DNA repair inconclusive, HT1080 IDH1KD tx -1%, DT40 TDP1 CPT -5% and DT40 TDP1 no CPT 20%.
Screening CCOC(=O)c1c(NC(=O)C(=O)N/N=C/c2ccccc2OC)sc2c1CCCCC2 returned IL1B secr inh 8, HT1080-NT tox -2%, ELG1 DNA repair -18%, HT1080 IDH1KD tx 1%, DT40 TDP1 CPT inconclusive and DT40 TDP1 no CPT -19%.
COC(=S)Nc1cccc(C(F)(F)F)c1 was read as HT1080-NT tox 6%, ELG1 DNA repair 0%, HT1080 IDH1KD tx 3%, DT40 TDP1 CPT 2% and DT40 TDP1 no CPT -20%.
Screening COc1ccc(NC(=S)Nc2ccc(F)cc2)cc1 returned IL1B secr inh -13, HT1080-NT tox 3%, ELG1 DNA repair -1%, HT1080 IDH1KD tx 2%, DT40 TDP1 CPT inconclusive and DT40 TDP1 no CPT 26µM*.
For Cc1c(C(=O)NCc2ccc(F)cc2)sc2nc(-c3ccccc3)cn12 the results were DT40 TDP1 CPT 18µM* and DT40 TDP1 no CPT inconclusive.
For CCOC(=O)N1CCN(C/C(Cl)=C/c2ccccc2)CC1 the results were IL1B secr inh -2, HT1080-NT tox 4%, ELG1 DNA repair inconclusive, HT1080 IDH1KD tx -2%, DT40 TDP1 CPT 2% and DT40 TDP1 no CPT -15%.
Screening Cc1ccc(/C=c2\sc3nc(-c4ccco4)nn3c2=O)o1 returned IL1B secr inh 18, HT1080-NT tox -14%, ELG1 DNA repair 3%, HT1080 IDH1KD tx -9%, DT40 TDP1 CPT -73% and DT40 TDP1 no CPT 23µM*.
Screening Cc1nc2c(c(C)c1CCC(=O)N1CCN(c3ccccc3)CC1)c(=O)n(C)c(=O)n2C returned DT40 TDP1 CPT -3% and DT40 TDP1 no CPT -28%.
`Cc1ccc(OCCN2CCC2(C)C(=O)NCc2ccc(C(F)(F)F)cc2)cc1` (stereo unspecified) gave IL1B secr inh -19, HT1080-NT tox inconclusive, HT1080 IDH1KD tx inconclusive, DT40 TDP1 CPT inconclusive and DT40 TDP1 no CPT 21µM*.
`O=C(OC1Cc2c(O)cc(O)cc2OC1c1cc(O)c(O)c(O)c1-c1c(C2Oc3cc(O)cc(O)c3CC2OC(=O)c2cc(O)c(O)c(O)c2)cc(O)c(O)c1O)c1cc(O)c(O)c(O)c1` (stereo unspecified) gave DT40 TDP1 CPT -3% and DT40 TDP1 no CPT 4%.
Screening CCCN(CC(=O)Nc1cc(Cl)cc(Cl)c1)CC(=O)Nc1ccc(F)c(F)c1F returned IL1B secr inh -97*, HT1080-NT tox inconclusive, ELG1 DNA repair inconclusive, HT1080 IDH1KD tx inconclusive, DT40 TDP1 CPT inconclusive and DT40 TDP1 no CPT 23µM*.
`COc1cccc(C(=O)NC(=S)Nc2ccccc2N2CCCCC2)c1` gave IL1B secr inh 14, HT1080-NT tox -11%, ELG1 DNA repair 2%, HT1080 IDH1KD tx 0%, DT40 TDP1 CPT inconclusive and DT40 TDP1 no CPT inconclusive.
Screening C=CCn1cccc(C(=O)Nc2ccc(C)c(C)c2)c1=O returned IL1B secr inh -78*, HT1080-NT tox -14%, ELG1 DNA repair inconclusive, HT1080 IDH1KD tx -6%, DT40 TDP1 CPT 3% and DT40 TDP1 no CPT -10%.
CN(CC(=O)Nc1ccc(F)cc1)C(=O)CN1C(=O)c2cccc([N+](=O)[O-])c2C1=O was read as IL1B secr inh -6, HT1080-NT tox 5%, ELG1 DNA repair -1%, HT1080 IDH1KD tx 17%, DT40 TDP1 CPT 8% and DT40 TDP1 no CPT 6%.
COc1ccc2c(c1)c(=O)c(C(=O)c1ccc(F)cc1)cn2CC(=O)Nc1ccc2c(c1)OCO2 was read as DT40 TDP1 CPT -28% and DT40 TDP1 no CPT inconclusive.
`COC(=O)[C@@H]1C[C@@]2(O)[C@@H](O)[C@@H](O)[C@@H](O)C[C@H]2N1Cc1ccc(-c2ccccc2)cc1` gave HT1080-NT tox 0%, ELG1 DNA repair 11%, HT1080 IDH1KD tx 4%, DT40 TDP1 CPT inconclusive and DT40 TDP1 no CPT -19%.
Cc1ccc(S(=O)(=O)NCc2ccccc2)cc1C(=O)N1CCCC(C(F)(F)F)C1 (stereo unspecified) was read as IL1B secr inh -12, HT1080-NT tox inconclusive, ELG1 DNA repair 0%, HT1080 IDH1KD tx -1%, DT40 TDP1 CPT inconclusive and DT40 TDP1 no CPT 18µM*.
`O=C(CSc1nnc(-c2ccccc2)n1Cc1ccco1)NCc1ccc2c(c1)OCO2` gave IL1B secr inh inconclusive, HT1080-NT tox -1%, ELG1 DNA repair 16µM*, HT1080 IDH1KD tx 0%, DT40 TDP1 CPT -13% and DT40 TDP1 no CPT -19%.
Screening Cc1ccc2[nH]cc(CCNC(=O)Nc3ccccc3)c2c1 returned IL1B secr inh -14, HT1080-NT tox 4%, ELG1 DNA repair -34%, HT1080 IDH1KD tx 9%, DT40 TDP1 CPT inconclusive and DT40 TDP1 no CPT inconclusive.
`CC(=O)Nc1ccc(NC(=O)Cn2cnc3c(nnn3Cc3ccc(F)cc3)c2=O)cc1` gave IL1B secr inh 4, HT1080-NT tox -13%, ELG1 DNA repair 6%, HT1080 IDH1KD tx -4%, DT40 TDP1 CPT -13% and DT40 TDP1 no CPT 19%.
`COCCn1nnnc1CN(Cc1ccco1)Cc1cc2cc3c(cc2[nH]c1=O)OCO3` gave IL1B secr inh -11, HT1080-NT tox -2%, ELG1 DNA repair -30%, HT1080 IDH1KD tx -24%, DT40 TDP1 CPT inconclusive and DT40 TDP1 no CPT -19%.
`CC(=NO)c1cc(Br)c2cccc3c2c1CC3` gave IL1B secr inh -9, HT1080-NT tox -2%, HT1080 IDH1KD tx 8%, DT40 TDP1 CPT 4% and DT40 TDP1 no CPT inconclusive.
`COC(=O)/C=C1/SC(=NC(=O)c2ccc(F)cc2)NC1=O` gave HT1080-NT tox 16%, ELG1 DNA repair 2%, HT1080 IDH1KD tx inconclusive, DT40 TDP1 CPT -6% and DT40 TDP1 no CPT inconclusive.
COc1ccc(S(=O)(=O)N2CCN(CC(=O)Nc3ccc(C)c(F)c3)CC2)cc1 was read as IL1B secr inh -61*, HT1080-NT tox -1%, ELG1 DNA repair -13%, HT1080 IDH1KD tx -14%, DT40 TDP1 CPT inconclusive and DT40 TDP1 no CPT 18µM*.
`O=[N+]([O-])c1ccccc1CSc1ccccn1` gave IL1B secr inh -63*, HT1080-NT tox 8%, ELG1 DNA repair 3%, HT1080 IDH1KD tx 21%, DT40 TDP1 CPT -11% and DT40 TDP1 no CPT 2%.
`CC(C)C[C@H](NC(=O)[C@H](CCc1ccccc1)NC(=O)CN1CCOCC1)C(=O)N[C@@H](Cc1ccccc1)C(=O)N[C@@H](CC(C)C)C(=O)[C@@]1(C)CO1` gave DT40 TDP1 CPT 0.0067µM* and DT40 TDP1 no CPT 0.0042µM*.
